Results taken from PubChem BioAssay AID2023 (NMMLSC, 2009).
Hit rate of the full screen: of about 320,000 compounds, about 1,100 (0.34%) were called active.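 The calls were made as follows: active = GFP response vs DMSO above a set limit, about the screen mean plus 3 SD (cut at about 150% in these data); inconclusive = under 70 cell events counted for the yeast strain; inactive = the rest.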 Many of the other results were omitted from the sample, so actives are more common in it than they were.

Test: TOR pathway LAP4-GFP level changes – S. cerevisiae, multiplex flow cytometry, MLPCN library, primary screen (AID 2023)
Conditions: 3 h, at 10 µM, hits give high values, median GFP as percent of DMSO wells

| Structure (SMILES) | GFP response vs DMSO |
| --- | --- |
| COC(=O)c1cc(S(=O)(=O)NC2CCN(Cc3ccccc3)CC2)cn1C | 95.7% (inactive) |
| O=C(CN1C(=O)NC2(CCCC2)C1=O)NCC1CCCO1 (configuration not stated) | 104% (inactive) |
| CC(C)c1ccc(NC2CCCN(C(=O)c3ccncc3)C2)cc1 (configuration not stated) | 93.3% (inactive) |
| O=S(=O)(c1ccc2ccccc2c1)N1CCN(S(=O)(=O)N2CCOCC2)CC1 | 87% (inactive) |
| CCc1ccc(C2C(C#N)=C(N)Oc3n[nH]c(CC(=O)OC)c32)cc1 (configuration not stated) | 99.1% (inactive) |
| Cc1ccc(OCC(=O)NCCCNC(=O)c2ccco2)cc1C | 90% (inactive) |
| Nc1ccccc1SC(C[N+](=O)[O-])c1ccccc1 (configuration not stated) | 209% (active) |
| O=C(O)CCn1c(Cc2ccccc2)nc2ccccc21 | 88.9% (inactive) |
| COc1cc(C)c(C(C)C)cc1S(=O)(=O)n1ccnc1 | 89.6% (inactive) |
| CCCc1ccc(OCCNC(=O)c2ccco2)cc1 | 83.5% (inactive) |
| Cc1ccc(-c2nn(C(C)(C)C)c3ncnc(N)c23)cc1 | 190% (active) |
| O=C1Oc2ccccc2C(=O)/C1=C/c1ccccc1O | 208% (active) |
| NC(N)=N/N=C/c1ccc(OCc2ccc(Cl)cc2Cl)cc1 | 160% (active) |
| CCN1/C(=C\c2ccc3ccccc3[n+]2CC)Sc2cc(C)ccc21 | 501% [may fluoresce green] (active) |
| Cc1cc(O)c(Sc2ccccc2)c(=O)o1 | 109% (inactive) |
| CCC1Sc2ccc(S(=O)(=O)CCC(=O)NCc3cccs3)cc2NC1=O (configuration not stated) | 106% (inactive) |
| COc1cc(/C=C/C(=O)O)cc(S(=O)(=O)Nc2ccccc2C(=O)NCCc2ccccc2)c1OC | 96% (inactive) |
| O=C(c1ccc(Cl)c([N+](=O)[O-])c1)N1CCN(c2ccccc2)CC1 | 165% (active) |
| Cc1ccc(C(=O)N2CCCC(c3ccccc3)=N2)cc1 | 107% (inactive) |
| COC(=O)c1ccc(-c2noc(CN(Cc3ccccn3)CC3CCCO3)n2)cc1 (configuration not stated) | 98.4% (inactive) |
| O=C(Nc1ccccc1C(F)(F)F)c1cc(-c2ccc(O)cc2)on1 | 151% (active) |
| O=C(COC(=O)c1cccnc1Cl)NC12CC3CC(CC(C3)C1)C2 | 104% (inactive) |
| Cc1ccc(SC(CC(=O)c2ccc(C(C)(C)C)cc2)C(=O)O)cc1 (configuration not stated) | 170% (active) |
| CCCn1nc(C(=O)NNC(=O)CCOc2ccccc2OCC)c2ccccc2c1=O | 217% (active) |
| CC(C)C(=O)N1CC(=O)Nc2ccc(F)cc2C1c1ccc(F)cc1 (configuration not stated) | 108% (inactive) |
| Cc1cc(C)nc(S/C=C/C(=O)c2ccccc2)n1 | 239% (active) |

| Structure (SMILES) | GFP response vs DMSO |
| --- | --- |
| CC(CCc1ccc(O)cc1)NCc1ccc(Cl)cc1Cl (configuration not stated) | 99.7% (inactive) |
| CC(C)Oc1ccc(CCC(=O)NNC(=S)NCc2ccccc2)cc1 | 103% (inactive) |
| C=CCOc1ccc(Cl)cc1CNCCCN1CCOCC1 | 91.3% (inactive) |
| O=C(CN1CCCSc2ccccc21)N1CCN(S(=O)(=O)c2cccc(F)c2)CC1 | 110% (inactive) |
| O=C(C1CCCO1)N1CCN(C(=S)Nc2cccc(Cl)c2)CC1 (configuration not stated) | 95.7% (inactive) |
| CCCn1nc(C(=O)NNC(=O)CSCC(=O)Nc2cc(C)on2)c2ccccc2c1=O | 91.7% (inactive) |
| Fc1ccc(/C=N/Nc2nc(-c3cccnc3)nc3ccccc23)cc1 | 165% (active) |
| O=C(NC1CCCC1)C(=O)c1c[nH]c2ccccc12 | 100% (inactive) |
| C=CCC1(CC=C)CCCN1C(=O)CC1C(=O)NCCN1Cc1ccccc1OC (configuration not stated) | 93% (inactive) |
| Cc1ccc(S(=O)(=O)N2CCC(C)CC2)cc1C(=O)NCc1ccccn1 | 99.2% (inactive) |
| Cc1ccnc(NC(=O)CCNS(=O)(=O)c2ccc(C)c(C)c2)c1 | 81.8% (inactive) |
| O=C(CCC1CCN(C(=O)c2cccc(Cl)c2F)CC1)Nc1ccccc1 | 106% (inactive) |
| CCc1ccc(N(CC(=O)NCc2cccnc2)S(=O)(=O)c2ccccc2)cc1 | 96.7% (inactive) |
| COc1ccc(-c2nn(-c3ccccc3)cc2/C=N/Nc2ccccn2)cc1OC | 96.4% (inactive) |
| O=C(Nc1cc(Cl)cc(Cl)c1)C(NCCCO)c1ccccc1 (configuration not stated) | 99.3% (inactive) |
| Nc1c(C(=O)c2cccs2)sc2nsc(SCCN3CCCCC3)c12 | 203% (active) |
| CCOc1ccc(CCNC(=O)CN2C(=O)NC3(CCc4ccccc43)C2=O)cc1OCC (configuration not stated) | 98.4% (inactive) |
| CCc1nnc(SCc2cccc(F)c2)nc1CC | 152% (active) |
| Cc1cc(Oc2ccc(Cl)cc2)nc(SCC(=O)c2ccccc2)n1 | 103% (inactive) |
| C[n+]1ccc(/C=C/c2c[nH]c3ccccc23)cc1 | 214% (active) |
| COc1ccc(N2CCN(S(=O)(=O)c3cc(Br)cnc3N)CC2)cc1 | 100% (inactive) |
| CC1CC2=C(CC1/C=N/NC(N)=S)C(C)(C)CCC2 (configuration not stated) | 154% (active) |
| CCC(=O)N1CCC(C(N)=O)(N2CCCCC2)CC1 | 95.6% (inactive) |
| NC(=O)c1ccccc1N=Cc1ccc2ccccc2c1 | 88.2% (inactive) |
| O=C(Nc1ccon1)c1nc[nH]c1C(=O)NCc1ccccc1 | 94.7% (inactive) |
| COc1cc(OC)cc(C(=O)NCC(=O)OCc2csc(-c3ccccc3)n2)c1 | 101% (inactive) |

| Structure (SMILES) | GFP response vs DMSO |
| --- | --- |
| CCN1/C(=C/c2ccc3ccc(C)cc3[n+]2CC)Sc2ccccc21 | 319% [may fluoresce green] (active) |
| N/C(=N\OC(=O)CCC1CCCCC1)c1ccccn1 | 92.5% (inactive) |
| CC(=O)c1c(C)n([O-])c2ccccc2[n+]1=O | 99.9% (inactive) |
| Cc1cccc(C)c1N1CCN(S(=O)(=O)N2CCOCC2)CC1 | 110% (inactive) |
| Oc1c(CN2CCCC2)cc(COCc2ccccc2)c2cccnc12 | 105% (inactive) |
| O=C(NNC(=S)NC(=O)c1cn(-c2ccccc2)nc1-c1ccccc1)c1ccncc1 | 159% (active) |
| Cc1cccc[n+]1CC(=O)c1ccccc1 | 91.6% (inactive) |
| COc1cccc(NC(=O)C2CCCN(c3ncnc4c3nc3n4CCCCC3)C2)c1 (configuration not stated) | 94.5% (inactive) |
| CCc1ccc(S(=O)(=O)N/N=C\c2ccc([N+](=O)[O-])o2)cc1 | 87.6% (inactive) |
| Clc1ccccc1CSc1nnc(-c2ccco2)c(-c2ccco2)n1 | 186% (active) |
| O=C(NCCc1ccccc1Cl)C1CCC(=O)N(CCCc2ccccc2)C1 (configuration not stated) | 87.4% (inactive) |
| COc1ccccc1NC(=O)C[n+]1ccccc1 | 109% (inactive) |
| CC(C)Oc1ccc(S(=O)(=O)N2CCOCC2)cc1NC(=O)C1CSC2(C)CCC(=O)N12 (configuration not stated) | 106% (inactive) |
| COc1ccc(Cn2c(-c3ccc(Cl)cc3)c[n+]3ccccc23)cc1 | 101% (inactive) |
| CCOc1ccc(S(=O)(=O)Nc2ccc(OC)nc2)cc1 | 98.1% (inactive) |
| O=C(Nc1nnc(-c2ccccc2)o1)c1cc(-c2cccs2)nc2ccccc12 | 112% (inactive) |
| CCCCCCSc1ccc([C@@H]2[C@@H]3C(=O)N(CC)C(=O)[C@@H]3[C@]3(C(=O)OC)CCCCN23)cc1OC | 90.1% (inactive) |
| O=C(CC1N=C2c3ccccc3N=C(SCc3ccccc3Cl)N2C1=O)NCc1ccco1 (configuration not stated) | 97.5% (inactive) |
| CNS(=O)(=O)c1cccc(C(=O)OCCCC(=O)c2ccccc2)c1 | 100% (inactive) |
| COc1ccc(-n2nc(C(=O)NCC(=O)N3CCCCCC3)c3ccccc3c2=O)cc1Cl | 112% (inactive) |
| Cc1nnsc1C(=O)N/N=C/c1ccccc1Cl | 106% (inactive) |
| O=C(Nc1ccc(Cl)cc1)c1cccc(OC(=S)N2CCOCC2)c1 | 65.6% (inactive) |
| CCOc1ccc(NC(=O)CN(C)C(=O)COc2cccc(CC)c2)cc1OCC | 100% (inactive) |
| O=C(Nc1cccc2ccccc12)c1onc2c1CCCC2 | 94% (inactive) |
| Nc1cc(N)nc(SCc2cccc(F)c2)n1 | 97.2% (inactive) |
| COc1ccc(S(=O)(=O)N2CCN(CC(=O)N3CCOCC3)CC2)cc1OC | 95% (inactive) |

| Structure (SMILES) | GFP response vs DMSO |
| --- | --- |
| O=C(OC1CCOC1=O)c1cccc(S(=O)(=O)Nc2ccc(F)cc2)c1 (configuration not stated) | 95.1% (inactive) |
| COc1cccc(NC(=O)COc2cccnc2[N+](=O)[O-])c1 | 94.7% (inactive) |
| OC(CNCCc1ccc(Cl)cc1Cl)COc1ccccc1 (configuration not stated) | 93.6% (inactive) |
| COc1ccc(C)cc1NC(=O)CN(C)S(=O)(=O)c1ccc2c(c1)n(C)c(=O)c(=O)n2C | 94.1% (inactive) |
| CC(C)C(=O)Nc1c2c(nn1-c1ccccc1)CSC2 | 104% (inactive) |
| O=C(O)CN1c2cccc3cccc(c23)S1(=O)=O | 92.9% (inactive) |
| Cc1ccc(CSCC(N)C(=O)O)cc1 (configuration not stated) | 97% (inactive) |
| Cc1cccc(NC(=O)CSc2nnc(CCNC(=O)OC(C)(C)C)o2)c1C | 95.1% (inactive) |
| Cc1cccc(N)c1SC1CCCCC1O (configuration not stated) | 92.2% (inactive) |
| O=C(Nc1ccccc1)c1nnsc1S(=O)(=O)c1ccc(Cl)cc1 | 187% (active) |
| Clc1cccc(CN2COc3c(cc(Cl)c4cccnc34)C2)c1 | 182% (active) |
| Cc1cccc(C)c1NC(=O)C(c1ccccc1)N1CC(=O)Nc2ccccc21 (configuration not stated) | 90.5% (inactive) |
| CCCCNc1c(-c2ccc(OC)c(Sc3ccc(OC)cc3)c2)nc2ccc(Cl)cn12 | 141% (inactive) |
| CCOC(=O)CCC(=O)OCC(=O)NC(C)C1CC2CCC1C2 (configuration not stated) | 100% (inactive) |
| CC(Oc1ccc2ccccc2c1)C(=O)NNC(=S)NC(=O)c1ccco1 (configuration not stated) | 237% (active) |
| O=C(/C=C/c1ccc(Cl)c([N+](=O)[O-])c1)c1cccnc1 | 236% (active) |
| CCc1noc(C)c1C(=O)N1CCCSC1=Nc1ccccc1OC | 101% (inactive) |
| O=C(CC1SC(=Nc2ccccc2F)N(CCN2CCOCC2)C1=O)Nc1ccc(F)cc1F (configuration not stated) | 126% (inactive) |
| Cc1cccnc1NC(=O)c1cccc(S(=O)(=O)N2CCN(c3ccc(F)cc3)CC2)c1 | 87.3% (inactive) |
| CCN(CC)c1ccc2cc(C(=O)O)c(=O)oc2c1 | 157% (active) |
| CCOc1ccc(-n2c(SC(C)C(=O)OC)nc3c(c2=O)SCC3)cc1 (configuration not stated) | 95.9% (inactive) |
| O=C1CCC/C=C\C[C@@H](CC(=O)N(CCO)Cc2ccccc2)C(=O)NCCO1 | 85.9% (inactive) |
| O=C(Nc1nccs1)c1cc(S(=O)(=O)N2CCOCC2)c(Cl)cc1Cl | 89.4% (inactive) |
| COC(=O)N/N=C/c1cn(CCCOc2ccc(C)cc2)c2ccccc12 | 89.7% (inactive) |
